# Test results reported in PubChem BioAssay AID2238 (Southern Research Specialized Biocontainment Screening …, 2010).
# Active and inactive are the calls of the source. No rule for the calls is given here.
# Experiment: West Nile virus CPE inhibition, SAR follow-up, cell-based, synthesized analogs (AID 2238)
# Settings: max CPE inhibition: measured here: maximum CPE inhibition observed, at 40 µM, stronger effect = higher value unless noted
SMILES,max CPE inhibition,outcome
O=c1c2cc(Br)ccc2nc2n1CC/C2=C/c1ccccc1,1.37%,inactive
CC(=O)Nc1ccc2nc3n(c(=O)c2c1)CCC3,2.33%,inactive
COc1ccc(-c2csc(N(C)C(=O)c3ccccc3Cl)n2)cc1,"1.16% [measured here: maximum CPE inhibition observed, at 5 µM, stronger effect = higher value]",inactive
CC1(O)c2cc(Br)ccc2N=C2CCCN21 (stereo unspecified),"1.3% [measured here: maximum CPE inhibition observed, at 0.16 µM, stronger effect = higher value]",inactive
Cc1cccc2nc3n(c(=O)c12)CCC3,1.92%,inactive
O=C(CSc1nc2ccccc2c(=O)n1-c1ccc(F)cc1)Nc1ccc2c(c1)OCCO2,2.5%,inactive
c1ccc2c(c1)CN1CCCC1=N2,"2.6% [measured here: maximum CPE inhibition observed, at 80 µM, stronger effect = higher value]",inactive
Cc1cccc2c1-c1sc(C(=O)NCCCN3CCCC(C)C3)cc1CO2 (stereo unspecified),"12.1% [measured here: maximum CPE inhibition observed, at 10 µM, stronger effect = higher value]",inactive
COc1ccc(-c2csc(N(Cc3ccccc3)C(=O)c3ccccc3Cl)n2)cc1,2.87%,inactive
O=[N+]([O-])c1ccc2c(c1)C(O)N1CCCC1=N2 (stereo unspecified),1.83%,inactive
Cc1cccc2c(=O)n3c(nc12)CCC3,1.97%,inactive
COc1cccc(NC(=O)CSc2nc3ccccc3c(=O)n2-c2ccc(F)cc2)c1,1.33%,inactive
O=C(Nc1nc(-c2ccc(Cl)cc2)cs1)c1ccc(Cl)cc1,0.79%,inactive
O=C(Nc1nc(-c2ccc(Cl)cc2)cs1)c1ccccc1F,1.34%,inactive
CC1CC(C)CN(C(=O)CSc2nc3ccccc3c(=O)n2-c2ccc(F)cc2)C1 (stereo unspecified),2.88%,inactive
COc1ccc(-c2csc(NC(=O)c3ccccc3F)n2)cc1,1.03%,inactive
O=c1c2cc(Cl)cc(Cl)c2nc2n1CCC2,1.72%,inactive

SMILES,max CPE inhibition,outcome
COc1ccc(-c2csc(N(CCCBr)C(=O)c3ccccc3Cl)n2)cc1,1.23%,inactive
Cc1ccc2nc3n(c(=O)c2c1)CCC3,2.12%,inactive
O=c1c2cc([N+](=O)[O-])ccc2nc2n1CCC2,"0.23% [measured here: maximum CPE inhibition observed, at 1.25 µM, stronger effect = higher value]",inactive
COc1ccc(-c2csc(N(C(=O)c3ccccc3Cl)C(C)C)n2)cc1,1.92%,inactive
COc1ccc(NC(=O)CSc2nc3ccccc3c(=O)n2-c2ccc(F)cc2)cc1,2.96%,inactive
O=C(Nc1nc(-c2ccc(Cl)cc2)cs1)c1ccc(I)cc1,0.78%,inactive
COc1ccc(-c2csc(NC(=O)c3ccccc3Cl)n2)cc1,1.74%,inactive
O=c1c2cc(I)ccc2nc2n1CCC2,0.68%,inactive
COc1ccc(-c2csc(NC(=O)c3cccc(Cl)c3)n2)cc1,1.98%,inactive
O=C(Nc1nc(-c2ccc(Cl)cc2)cs1)c1ccccc1Cl,0.4%,inactive
COc1ccc(-c2csc(NC(=O)c3ccc(Cl)cc3)n2)cc1,6.01%,inactive
O=C(CSc1nc2ccccc2c(=O)n1-c1ccc(F)cc1)Nc1cccc2ccccc12,2.57%,inactive
O=c1c2c(F)cccc2nc2n1CCC2,1.51%,inactive
COc1ccccc1NC(=O)CSc1nc2ccccc2c(=O)n1-c1ccc(F)cc1,"0.86% [measured here: maximum CPE inhibition observed, at 20 µM, stronger effect = higher value]",inactive
COc1cccc(-n2c(SCC(=O)Nc3ccc4c(c3)CCC4)nc3ccccc3c2=O)c1,"26.8% [measured here: maximum CPE inhibition observed, at 20 µM, stronger effect = higher value]",inactive
O=c1c2cccc(Cl)c2nc2n1CCC2,1.83%,inactive
